Bioassay records from PubChem BioAssay.
KOR antag MB: blocks the human kappa opioid receptor, Maybridge compounds | inhibition, % at 9 µM | P41145 | 16,000 compounds, 0.4% hits | OPRK1 cells, antagonist mode, fluorescence readout; in the data active means inhibition above about 50%
NOTCH agonist: activates NOTCH signaling in reporter cells | 15,000 compounds, 0.4% hits | AID 434982 | activation, % at 2.5 µM | NOTCH signaling luciferase reporter cells, luminescence; in the data active means activation above about 2.2%
PME-1 Maybridge: PME-1 (human) inhibition, Maybridge primary screen | Q9Y570 | recombinant PME-1, FP-Rh probe fluorescence polarization | inhibition, % at 9 µM | 16,000 compounds, 0.5% hits; in the data active means inhibition above about 30%
TLR4 MyD88 blk: blocks binding of human TLR4 to MyD88 | inhibition, % at 10 µM | O00206 | Cell-based TLR4-MyD88 binding inhibition assay | 16,000 compounds, 0.06% hits; in the data active means inhibition above about 45%
S1P1 ag: S1P1 (human) receptor agonism; P21453; S1P1 agonist cell-based reporter assay; activation, % at 4.5 µM; 16,000 compounds, 1.5% hits; AID 1044; in the data active means activation above about 80%
Starred values were filed as active, the others as inactive. The list is not random: actives were taken first. Their share in the collection is about 2.6%.

For COc1cc2c(cc1OC)CC(=O)OC2 the results were KOR antag MB 4, NOTCH agonist -1, PME-1 Maybridge 14, TLR4 MyD88 blk 10 and S1P1 ag 81*.
`O=c1c2ccccc2nc(-c2ccco2)n1Cc1ccccc1` gave KOR antag MB -9, NOTCH agonist -1, PME-1 Maybridge -3, TLR4 MyD88 blk 17 and S1P1 ag 92*.
For O=[N+]([O-])c1ccc(N/N=C2\CCOc3ccc(F)cc32)cc1 the results were KOR antag MB 50*, NOTCH agonist 0, PME-1 Maybridge 5, TLR4 MyD88 blk -1 and S1P1 ag 37.
CC(=O)Nc1cc([N+](=O)[O-])ccc1Sc1ccccc1N was read as KOR antag MB 9, NOTCH agonist 1, PME-1 Maybridge 7, TLR4 MyD88 blk -10 and S1P1 ag 1.
Screening CC(=O)c1csc(Nc2ccc(Cl)cc2)n1 returned KOR antag MB 6, NOTCH agonist 2.2*, PME-1 Maybridge 5, TLR4 MyD88 blk -9 and S1P1 ag -17.
CCOC(=O)NC(N1CCCCC1)(C(F)(F)F)C(F)(F)F was read as KOR antag MB 1, NOTCH agonist 0, PME-1 Maybridge -17, TLR4 MyD88 blk 11 and S1P1 ag -12.
For O=C(c1cnn(-c2ccc(Cl)cc2)c1C(F)(F)F)N1CCN(c2ncnc3ccsc23)CC1 the results were KOR antag MB 80*, NOTCH agonist -2, PME-1 Maybridge 0, TLR4 MyD88 blk 6 and S1P1 ag 97*.
Screening c1coc(-c2nc3ccccc3nc2-c2ccco2)c1 returned KOR antag MB -12, NOTCH agonist 0, PME-1 Maybridge -3, TLR4 MyD88 blk -1 and S1P1 ag -4.
For Cc1nc2ccccn2c1C(=O)NNS(=O)(=O)c1sc2ccc(Cl)cc2c1C the results were KOR antag MB -3, NOTCH agonist 0, PME-1 Maybridge 5, TLR4 MyD88 blk -3 and S1P1 ag 100*.
Fc1ccc2c(c1)/C(=N\Nc1cc(C(F)(F)F)ccc1Cl)CCO2 was read as KOR antag MB 7, NOTCH agonist 0, PME-1 Maybridge -1, TLR4 MyD88 blk 2 and S1P1 ag -26.
For O=C(O)CCCCCC(=O)c1ccccc1 the results were KOR antag MB 15, NOTCH agonist 0, PME-1 Maybridge 2, TLR4 MyD88 blk -7 and S1P1 ag 12.
`Cc1c(NCN2C(=O)CCC2=O)cc2c(c1[N+](=O)[O-])C(C)(C)CC2(C)C` gave KOR antag MB -2, NOTCH agonist 0, PME-1 Maybridge -1, TLR4 MyD88 blk -5 and S1P1 ag 81*.
Screening CCOC(=O)c1cnn(-c2ccc(NS(=O)(=O)c3ccc(Cl)cc3)cc2)c1C(F)(F)F returned KOR antag MB -14, NOTCH agonist 0, PME-1 Maybridge 1, TLR4 MyD88 blk -6 and S1P1 ag 19.
For Nc1cnc(Oc2c(Cl)cccc2Cl)c(C(F)(F)F)c1 the results were KOR antag MB 0, NOTCH agonist -1, PME-1 Maybridge 4, TLR4 MyD88 blk 10 and S1P1 ag 86*.
Screening CC(=O)OC1C[C@H](n2cc(C)c(=O)[nH]c2=O)O[C@@H]1COS(=O)(=O)c1ccc(C)cc1 (some centres not stated) returned KOR antag MB 1, NOTCH agonist 3.0*, PME-1 Maybridge 0, TLR4 MyD88 blk 4 and S1P1 ag -15.
For COc1ccc(Br)c(C(=O)/C(C#N)=N/Nc2ccc(F)cc2)c1 the results were KOR antag MB 1, NOTCH agonist -1, PME-1 Maybridge 37*, TLR4 MyD88 blk 1 and S1P1 ag 58.
Screening COC(=O)C1=C(C)Nc2[nH]ncc2C1c1ccccc1 (configuration not stated) returned KOR antag MB 4, NOTCH agonist -1, PME-1 Maybridge 43*, TLR4 MyD88 blk 9 and S1P1 ag 10.
Screening COCCOc1ccc(N=Cc2ccccc2O)cc1C(=O)O returned KOR antag MB -8, NOTCH agonist 3.1*, PME-1 Maybridge 1, TLR4 MyD88 blk -6 and S1P1 ag 0.
`Cc1ccc(OS(=O)(=O)c2cc(C(F)(F)F)cc(C(F)(F)F)c2)c([N+](=O)[O-])n1` gave KOR antag MB 11, NOTCH agonist 1, PME-1 Maybridge 10, TLR4 MyD88 blk 8 and S1P1 ag -4.
COc1ccc(OS(=O)(=O)c2sc(Br)cc2Br)cc1 was read as KOR antag MB 52*, NOTCH agonist 1, PME-1 Maybridge -2, TLR4 MyD88 blk -14 and S1P1 ag 1.
Cc1cc2c(NC(=O)c3ccccc3C(=O)O)cccc2nn1 was read as KOR antag MB 6, NOTCH agonist 1, PME-1 Maybridge -2, TLR4 MyD88 blk 7 and S1P1 ag 3.
